Bioassay records (PubChem BioAssay)
HepG2 tox: counter-screen for TGF-b inhibitors: cytotoxicity in HepG2 cells; HepG2 CAGA-GFP viability, ATP luminescence, 18 h; Potency, µM (highest dose often 46.1 µM), for the others: at the top dose activity change, negative = cytotoxicity, usual class: cytotoxic; actives 0.76% (n = 410,000); further: potency means the concentration at half of the fitted maximal effect
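HepG2 CAGA-GFP cells (1000/well, DMEM with 1% FBS) received compound, then TGF-beta at 500 pg/mL final, and were incubated 18 hours at 37 degrees C. Viability was read by CellTiter-Glo luminescence. Media-only wells were set as complete cell-killing and DMSO as no toxicity.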
ATXN2 expr inh: inhibitors of ATXN2 expression. HEK-293 ATXN2-luciferase reporter, luminescence, 24 h. Potency, µM (series often up to 57 µM), inactives show at the highest dose activity change, negative = inhibition, usual class: inhibitors. actives 0.72% (n = 360,000). AID 1745845; further: potency means the concentration at half of the fitted maximal effect; on the % scale 0 is the no-effect control and ±100 the full control effect; nearly all actives have a fitted effect of over 55% in size
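qHTS (up to 57 uM final) was run with 24 h compound exposure of reporter cells at 37 °C. Each well was multiplexed: SteadyGlo luminescence measured ATXN2-luciferase expression after a fluorogenic Gly-Phe-AFC viability readout (25 uM final).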
D3 ag: activates the human D3 dopamine receptor | D3R DiscoveRx beta-arrestin cells, luminescence, 90 min | max activation, % | actives 0.58% (n = 410,000) | AID 652048; in the data active means max activation above about 30%; further: 0% is about no effect
Target sequence (P35462 whole entry, looked up): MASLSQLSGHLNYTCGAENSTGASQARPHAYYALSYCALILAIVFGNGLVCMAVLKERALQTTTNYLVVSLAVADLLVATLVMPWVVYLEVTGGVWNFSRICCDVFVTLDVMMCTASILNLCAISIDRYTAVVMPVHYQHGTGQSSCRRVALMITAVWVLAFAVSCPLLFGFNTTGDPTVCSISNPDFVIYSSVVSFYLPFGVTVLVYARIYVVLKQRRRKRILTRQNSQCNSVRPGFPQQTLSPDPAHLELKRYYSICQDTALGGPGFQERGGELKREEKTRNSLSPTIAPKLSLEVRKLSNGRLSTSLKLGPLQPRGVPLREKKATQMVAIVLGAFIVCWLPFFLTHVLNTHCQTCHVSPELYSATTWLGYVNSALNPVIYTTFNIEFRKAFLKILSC
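Agonist-mode cell screen: cells plated at 1500/well and incubated overnight at 37 °C, then exposed to library compounds for 90 min at 37 °C. Detection reagent was added for 30–60 min at room temperature, and luminescence was read.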
D3 antag: D3 dopamine receptor (human) antagonism. P35462. D3R cells, DiscoveRx beta-arrestin luminescence, antagonist mode; hits give low values. max response, negative = inhibition, %. actives 2.5% (n = 360,000); in the data active means max response below about -50%; inconclusive means no clear call, values can overlap the other calls; further: on the % scale 0 is the no-effect control and ±100 the full control effect
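Cells expressing the human receptor were seeded at 1500 cells/well, incubated overnight at 37 degrees C in 5% CO2, then exposed to library compounds with dopamine controls for 90 minutes at 37 degrees C before luminescent detection.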
TGFb SMAD3 inh: inhibitors of TGF-b signaling; HepG2 CAGA-GFP TGF-b/SMAD3 reporter, GFP fluorescence, 18 h; TGF-beta stimulated, 500 pg/mL final; Potency, µM (series often up to 46.1 µM), for inactives: at the highest dose activity, negative = inhibition, actives largely listed as inhibitors; actives 1.2% (n = 410,000); further: potency means the concentration at half of the fitted maximal effect; on the % scale 0 is the no-effect control and ±100 the full control effect; nearly all actives have a fitted effect of over 65% in size
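TGF-beta reporter screen: HEPG2 CAGA-GFP, 1% FBS, 500 pg/mL TGF-beta final, 18 h; per-cell GFP summed per well; curves fitted and categorized by class.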
S2 tox: reduces viability in counter-screen for ATXN expression inhibitors; S2 cells (HEK-293 line with an ATXN2-luciferase reporter) viability, CellTiter-Fluor protease fluorescence, 24 h; Potency, µM (series often up to 56.7 µM), actives largely listed as cytotoxic; actives 0.49% (n = 400,000); further: potency means the concentration at half of the fitted maximal effect; nearly all actives have a fitted effect of over 40% in size
Starred values were filed as active, the others as inactive; [ ] = another dose, or the depositor's remark. Most compounds without a hit are left out; they make up all but 4.7% or so of the library. Unless noted, the call rests on the fitted dose curve; in most records, active means well fitted curve in the direction sought with a large enough effect; inconclusive means small, poorly fitted or top-dose-only effect, or another doubt; inactive means no such curve, though single readings can be large; an effect the other way counts as inactive or inconclusive.

What do the screens show for `COc1ccc(F)c(CN2CCC3(CCC(CNC(=O)c4cc(C)nn4C)O3)CC2)c1` (stereo unspecified)?
S2 tox: inactive

What do the screens show for `O=C(NCCCCNCCCNC(=O)c1ccccc1)c1ccccc1`?
HepG2 tox: -15%; ATXN2 expr inh: -1%; D3 ag: -58; D3 antag: -51*; TGFb SMAD3 inh: -7%; S2 tox: inactive

How did COc1ccc(-c2nc(N3CCN(S(=O)(=O)c4ccc(C)cc4)CC3)c3ccccc3n2)cc1 do in these assays?
HepG2 tox: -21%; TGFb SMAD3 inh: -8%

What do the screens show for `N#Cc1c(N)[nH]c2ccc(Sc3ccccc3)cc12`?
HepG2 tox: 1%; ATXN2 expr inh: 2%; D3 ag: -8; D3 antag: -12; TGFb SMAD3 inh: 16µM*; S2 tox: inconclusive

What do the screens show for `CN(c1ccc(Cl)cc1)c1cc2c(c3c1ccn3C)C1CCC2C1` (stereo unspecified)?
HepG2 tox: -17%; ATXN2 expr inh: -5%; D3 ag: -1; D3 antag: 7; TGFb SMAD3 inh: -9%; S2 tox: inactive

Results for CCCCCCn1c(SCC#N)nc2ccccc2c1=O ?
HepG2 tox: 15%; TGFb SMAD3 inh: 12%

How did Cc1ccsc1/C=C1/C(=O)NN(c2ccccc2)C1=O do in these assays?
HepG2 tox: 1%; ATXN2 expr inh: -8%[11.3 µM]; D3 ag: -8; D3 antag: inconclusive; TGFb SMAD3 inh: -5%; S2 tox: inactive

Results for Cc1cc(O)c(C(C)C)cc1N=Cc1ccccc1[N+](=O)[O-] ?
HepG2 tox: -4%; ATXN2 expr inh: 18µM*; D3 ag: -12; D3 antag: -26; TGFb SMAD3 inh: 4%; S2 tox: inconclusive

Results for Cc1cnc(C)c(-c2cccc3c2OC(CNC(=O)/C=C/c2ccc(F)c(F)c2)C3)n1 (stereo unspecified) ?
S2 tox: inactive

Results for Clc1ccc(CCNc2nc3cc(Cl)c(Cl)cc3n3cnnc23)cc1 ?
HepG2 tox: 2%; ATXN2 expr inh: 3%; D3 ag: 3; TGFb SMAD3 inh: 10%; S2 tox: inactive

Results for CS(=O)(=O)c1ncc(Cl)c(C(=O)N2CCN(c3cccc(Cl)c3)CC2)n1 ?
HepG2 tox: 3.5µM*; D3 ag: -28; TGFb SMAD3 inh: 2.8µM*

How did O=C(CCS(=O)(=O)c1nc(-c2cccs2)cc(C(F)(F)F)n1)Nc1ccc(Br)cc1 do in these assays?
HepG2 tox: 10µM*; D3 ag: -16; TGFb SMAD3 inh: 5.6µM*

What do the screens show for `Cc1ccc(C(=O)N/C(=C/c2ccc(Cl)cc2)C(=O)NCC2CCCO2)cc1` (stereo unspecified)?
HepG2 tox: 0%; ATXN2 expr inh: 7%; D3 ag: -4; D3 antag: 6; TGFb SMAD3 inh: -6%; S2 tox: inactive

How did CCOC(=O)C1(Cc2ccccc2C)CCCN(C(=O)CN2CCCCC2=O)C1 (stereo unspecified) do in these assays?
HepG2 tox: 2%; ATXN2 expr inh: 17%; D3 ag: 58*; D3 antag: -21; TGFb SMAD3 inh: -3%; S2 tox: inactive

What do the screens show for `CCNC(=O)C1(C)CCCN1C(=O)c1ccc(F)c(Cl)c1` (stereo unspecified)?
HepG2 tox: -26%; ATXN2 expr inh: 14%; D3 ag: 9; D3 antag: 27; TGFb SMAD3 inh: 29%; S2 tox: inactive

How did C=CC[C@@H](Cc1ccc(F)cc1)C(=O)OC[C@@H]1CCCN1C(=O)[C@H](CC=C)CC(=O)N(CCO)Cc1ccccc1 do in these assays?
HepG2 tox: -27%; ATXN2 expr inh: inconclusive; D3 ag: -3; D3 antag: inconclusive; TGFb SMAD3 inh: inconclusive; S2 tox: 20µM*

What do the screens show for `Nc1ncnc(Sc2ncccn2)c1[N+](=O)[O-]`?
HepG2 tox: 11µM*; ATXN2 expr inh: inconclusive; D3 ag: -20; D3 antag: -84*; TGFb SMAD3 inh: 10µM*; S2 tox: 24µM*

Results for COc1ccc(C(CCN2CCCC(C)C2)c2c(OC)cc(OC)c3c(-c4ccccc4)cc(=O)oc23)cc1 (stereo unspecified) ?
HepG2 tox: -44%; ATXN2 expr inh: inconclusive; D3 ag: -56; D3 antag: -53*; TGFb SMAD3 inh: inconclusive

What do the screens show for `COc1ccccc1CNS(=O)(=O)c1ccc(-c2cnc(C3CC3)o2)cc1`?
HepG2 tox: 29%; ATXN2 expr inh: -30%; D3 ag: -7; D3 antag: -1; TGFb SMAD3 inh: 11µM*; S2 tox: inconclusive

What do the screens show for `O=C(C[n+]1ccccc1Cl)c1ccc(O)c(O)c1`?
HepG2 tox: -5%; TGFb SMAD3 inh: 1%

Results for Cc1ccc(Cn2cc(/C=C(/C#N)C(=O)Nc3cccc(Cl)c3)c3ccccc32)cc1 ?
HepG2 tox: -27%; ATXN2 expr inh: -13%; D3 ag: -12; TGFb SMAD3 inh: inconclusive; S2 tox: inactive

How did c1cnc(N2CCN(Cc3c[nH]c4ccccc34)CC2)nc1 do in these assays?
HepG2 tox: -24%; ATXN2 expr inh: -13%; D3 ag: -7; D3 antag: -51*; TGFb SMAD3 inh: inconclusive; S2 tox: inactive

How did O=C(NC(NC1CCS(=O)(=O)C1)C(=O)c1cccs1)c1ccccc1 (stereo unspecified) do in these assays?
HepG2 tox: 6%; ATXN2 expr inh: 8%; D3 ag: 1; D3 antag: -5; TGFb SMAD3 inh: 0%; S2 tox: inactive

How did COC1=C(Nc2ccccc2OC)C(=O)c2ccccc2C1=O do in these assays?
HepG2 tox: -54%; ATXN2 expr inh: -14%; D3 ag: 5; D3 antag: 12; TGFb SMAD3 inh: -30%; S2 tox: inactive

Results for Cc1nc(N/N=C/c2ccc(O)cc2)c2cnn(-c3ccccc3)c2n1 ?
HepG2 tox: 16µM*; ATXN2 expr inh: -14%; D3 ag: -13; D3 antag: 33; TGFb SMAD3 inh: -12%; S2 tox: inconclusive

Results for Cc1cccc(C)c1-c1ccc(CN2C(CC(C)C)C(=O)N(Cc3cn(CC4CCCCC4)nn3)CCS2(=O)=O)cc1 (stereo unspecified) ?
HepG2 tox: 11µM*; ATXN2 expr inh: inconclusive; D3 ag: 14; D3 antag: 18; TGFb SMAD3 inh: inconclusive; S2 tox: 35µM*

What do the screens show for `CSc1ccc(CN2CCC(Cc3ccccc3)CC2)cc1`?
HepG2 tox: -29%; D3 ag: -21; D3 antag: -56*; TGFb SMAD3 inh: -15%; S2 tox: inconclusive

What do the screens show for `O=C1NC[C@H](c2ccccc2)N(CCCCC2CCCCC2)C1=O`?
ATXN2 expr inh: 0%; D3 ag: -5; D3 antag: -58*; S2 tox: inactive

Results for CC(C)(C)C(=O)C(Cc1ccccc1)n1cncn1 (stereo unspecified) ?
HepG2 tox: 3%; ATXN2 expr inh: -27%; D3 ag: 3; D3 antag: -55*; TGFb SMAD3 inh: 1%; S2 tox: inactive

Results for O=C(Cc1ccc(-c2ccc(OCCN3CCOCC3)cc2)cn1)NCc1ccccc1 ?
ATXN2 expr inh: -27%
